# Sampled rows, rich in hits. Any-hit rate of the full collection: about 11%.
# G9a block – qHTS Assay for Inhibitors of Histone Lysine Methyltransferase G9a. G9a H3K9 monomethylation, AlphaScreen, 2 h. AID 504332, 2011. 8.8% of 350,000 active. Potency, µM (series often up to 102 µM), for the others: top-dose activity, negative = inhibition, most hits filed as inhibitors; also: potency is read from the fitted curve at half-maximal effect; nearly all actives have a fitted effect of over 75% in size
# Target sequence (Q96KQ7 913-1193 limits assumed): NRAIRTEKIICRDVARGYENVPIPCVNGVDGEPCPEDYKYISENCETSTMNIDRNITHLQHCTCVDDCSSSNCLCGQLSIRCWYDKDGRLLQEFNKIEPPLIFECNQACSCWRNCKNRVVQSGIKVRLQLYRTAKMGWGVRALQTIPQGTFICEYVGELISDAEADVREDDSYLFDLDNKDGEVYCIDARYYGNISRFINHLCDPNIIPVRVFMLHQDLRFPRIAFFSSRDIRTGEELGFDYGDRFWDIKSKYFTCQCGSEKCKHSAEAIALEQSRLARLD
#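 Quantitative HTS format: methyltransferase activity on a biotin-tagged H3K9 peptide is measured by AlphaScreen, using a rabbit anti-monomethyl-H3K9 antibody with streptavidin donor and anti-IgG acceptor beads. Final levels are 20 nM enzyme, 500 nM peptide, 20 uM SAM; 2 h RT.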
# Tau fluor counter – Counterscreen qHTS for Inhibitors of Tau Fibril Formation, Fluorescence Polarization | Potency, µM (highest dose often 57.7 µM), inactives show at the top dose activity change, negative = decrease | tau K18 P301L Alexa594 fluorescence, heparin fibrillization | AID 1463, 2008 | 0.93% of 280,000 active; also: potency is read from the fitted curve at half-maximal effect; nearly all actives have a fitted effect of over 55% in size
#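 Human K18 P301L tau (15 uM unlabeled plus 0.24 uM Alexa 594-labeled, final) in 100 mM sodium acetate pH 7 was mixed with compound and 20 uM heparin and incubated 6 hr at 37 C.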
# Tau fibril FP – qHTS for Inhibitors of Tau Fibril Formation, Fluorescence Polarization; Microtubule-associated protein tau (Homo sapiens), P10636; K18 P301L tau heparin fibrillization, Alexa594 FP, 6 h; Potency, µM (series often up to 57.7 µM), without a hit: top-dose activity, negative = inhibition, most hits filed as inhibitors; 0.39% of 280,000 active; AID 1468, 2008; also: potency is read from the fitted curve at half-maximal effect; nearly all actives have a fitted effect of over 55% in size
# Target sequence (P10636 561-689 P618L limits assumed): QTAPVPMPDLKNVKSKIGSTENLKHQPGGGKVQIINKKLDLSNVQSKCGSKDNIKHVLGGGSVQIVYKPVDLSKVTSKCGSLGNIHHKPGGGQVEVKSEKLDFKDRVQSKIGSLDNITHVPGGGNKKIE
#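 Read-out: fluorescence polarization of Alexa 594-labeled tau (0.24 uM), 555 nm excitation, 632 nm emission. Mixtures held 15 uM unlabeled K18 P301L, compound and 20 uM heparin, pH 7 acetate buffer, incubated 6 hr at 37 C.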
# FBPA coupling cs – qHTS Assay for Inhibitors of Fructose-1,6-bisphosphate Aldolase from Giardia Lamblia: Coupling assay counterscreen | activity change, negative = inhibition, % at 58.2 µM, hits read low | 0.67% of 290,000 active | AID 2472, 2010 | coupling enzyme system counterscreen, AmpLite Red fluorescence; in the data active = activity change below about -30%
#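 Activity here indicates interference with the coupling reaction, not aldolase inhibition. Compounds at 57.5 uM final met coupling enzymes for 10 min at RT; substrate and AmpLite Red detection followed, with a 525/598 nm fluorescence read after 20 min.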
# Sfp inh – qHTS Assay for Inhibitors of Bacillus subtilis Sfp phosphopantetheinyl transferase (PPTase); 4'-phosphopantetheinyl transferase ffp (Bacillus subtilis), Q9F4F7; 3.5% of 310,000 active; Potency, µM, for the others: largest response in the series, negative = inhibition, actives largely listed as inhibitors; Biochemical Sfp PPTase activity, qHTS;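 also: the enzyme is Sfp with the accession as filed and its product quenches rhodamine fluorescence; potency is read from the fitted curve at half-maximal effect; 0% = enzyme reaction without inhibitor and -100% = no enzyme wells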
#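 Sfp 15 nM + cpd, 15 min RT; start w/ rhodamine-CoA 5 uM, BHQ-2-YbbR 12.5 uM (final); 50 mM Hepes pH 7.6, 10 mM MgCl2, 0.01% NP-40, 0.01% BSA; read 525/598 nm at 0 and 30 min.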
# Tau ThT inhib – qHTS for Inhibitors of Tau Fibril Formation, Thioflavin T Binding; Microtubule-associated protein tau (Homo sapiens), P10636; recombinant tau K18 P301L, heparin-induced fibrillization, ThT fluorescence; Potency, µM (series often up to 57.4 µM), without a hit: at the highest dose activity, negative = inhibition, hits mostly inhibitors; 2.1% of 270,000 active; AID 1460, 2008; also: potency is read from the fitted curve at half-maximal effect; nearly all actives have a fitted effect of over 55% in size
#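 Using a mix of unlabeled (15 uM) and Alexa 594-labeled (0.24 uM) tau K18 P301L, heparin-triggered fibrillization over 6 hr at 37 C was scored by ThT fluorescence.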
# * hit, by the source's call; ? = inconclusive; · = not tested or not shown; ! = not confirmed by another sample; [ ] = remark or other dose. Unless noted, calls follow the shape of the dose curve; as a rule, active = well fitted curve in the direction sought with a large enough effect; inconclusive = small, poorly fitted or top-dose-only effect, or another doubt; inactive = no such curve, though single readings can be large; an effect the other way counts as inactive or inconclusive. Unless noted, % is scaled to controls: 0 for no effect and ±100 for the full control effect.
SMILES,G9a block,Tau fluor counter,Tau fibril FP,FBPA coupling cs,Sfp inh,Tau ThT inhib
O=C(COc1ccc(Cl)cc1Cl)NC(=S)N1CCCc2ccccc21,10µM*,-26.6%,-12.1%,0.3,56.2µM*,?
Cc1c(N(C)S(=O)(=O)c2cccc(C(=O)NCC3CCCO3)c2)c(=O)n(-c2ccccc2)n1C (stereo not drawn),-7.8%[0.501 µM],·,·,·,·,·
COC(=O)C1=C(C)[C@@H](O)[C@@H](C)[C@](C)(c2cc(OC)c(C)c(OC)c2COc2ccccc2)O1,·,-9.7%,-2.7%,0.6,-7.9%,-5.6%
COn1c2c(c3c4no[n+]([O-])c4ccc31)CCCC2,-16.0%,-17.1%,1.6%,-0.4,11.3%,?
O=C(c1ccccc1)n1nc(-c2ccco2)nc1NCc1ccccc1Cl,-25.6%[59 µM],-25.9%,-13.6%,·,·,-16.9%
CCn1c2ccccc2c2cc(C3C(C#N)=C(N)Oc4n[nH]c(COC)c43)ccc21 (stereo not drawn),?,?,-16.9%,-8.4,-5.4%,15.8µM*
O=C(Nc1nc(-c2ccccc2)cs1)c1cccc([N+](=O)[O-])c1,31.6µM*,15.8µM*[quencher],14.0%,·,0.1%,?
COc1ccc(NC(=O)CSC2=NCCN2)cc1,-28.4%,-6.2%,-10.0%,-0.4,-11.4%,?
CC(C)(C)c1csc(NC(=O)Cn2cnc3ccccc3c2=O)n1,?,-9.2%,-2.5%,1.6,20µM*,1.2%
CC1CCc2c(sc3nnn(Cc4ccc(F)cc4)c(=O)c23)C1 (stereo not drawn),72.4%[59 µM],?,-3.0%,·,·,?
O=C(Cn1cc(SCc2ccc(F)cc2)c2ccccc21)N1CCCC1,-9.2%[59 µM],-29.9%,1.7%,·,·,?
CC(C)N(C(=O)Cn1cc(S(=O)(=O)Cc2ccc(Br)cc2)c2ccccc21)C(C)C,0.8%[59 µM],2.8%,0.3%,·,·,12.5%
COC(=O)c1sc2nc(C)cc(C)c2c1N,-13.3%[0.501 µM],-5.4%,2.9%,-6.2,1.3%,-13.4%
Cn1c(=O)c2ccccc2n2c(=S)[nH]nc12,6.31µM*,·,·,0.0,50.1µM*,·
CCN1C(=O)N[C@H](c2ccc(Br)cc2)C(C(C)=O)=C1C,44.7µM*,-11.2%,-5.3%,2.5,89.1µM*!,-13.5%
Cc1cc(N2CCN(C)CC2)nc2ccc(NC(=O)Nc3cccc(Cl)c3)cc12,?,3.98µM*[quencher],?,·,·,14.1µM*
CCOC(=O)C(NC(=O)CCl)(Nc1sc(C)c(CC)c1C#N)C(F)(F)F (stereo not drawn),25.1µM*,6.4%,-3.9%,-2.1,-7.8%,-11.0%
COc1ccc(C(C2C(=O)CC(C)(C)CC2=O)C2C(=O)CC(C)(C)CC2=O)cc1,44.7µM*,-10.2%,-0.7%,2.7,25.1µM*,-15.1%
COc1ccc(NC(=O)CSc2nc3ccc(Nc4nc(N5CCOCC5)nc(N5CCOCC5)n4)cc3s2)cc1,?,·,·,·,-28.2%,·
CN(CCC1CCCCO1)C(=O)CCc1nnc(Cc2c[nH]c3ccccc23)o1 (stereo not drawn),79.4µM*,·,·,·,5.7%,·
Cn1cnnc1SCC(=O)c1cccc([N+](=O)[O-])c1,-5.1%[59 µM],-15.0%,12.3%,-7.1,-26.9%,?
C=CCn1c(C(C)(C)C)nc2ccccc21,16.9%[12.7 µM],2.9%,-1.4%,0.0,27.8%,1.2%

# Source: PubChem BioAssay
